Measured values: PubChem BioAssay
Results filed as inconclusive are left out. Activity calls are given as the source filed them.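 How the source made its calls, unless noted: active means percent response above a set limit, the screen-wide mean plus 3 SD (cut at about 130% in these data); inactive means the rest.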

Key:
[1] = yeast TOR pathway RPL19A-GFP modulators, primary screen, cell-based, S. cerevisiae, multiplex flow cytometry (AID 1862; in the data active means percent of DMSO control GFP below about 86%;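 further: lower values mimic rapamycin by blocking the RPL19A rise seen in DMSO cells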); details: S. cerevisiae RPL19A-GFP strain, flow cytometry fluorescence, 3 h; at 10 µM; stronger effect = lower value
[2] = modulators of MEP2-GFP levels in yeast, primary screen, S. cerevisiae, multiplex flow cytometry (AID 1867;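 active means GFP response, as percent of the DMSO control, above the screen-wide mean plus 3 SD, about 139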;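 further: median GFP channel fluorescence of barcode-gated MEP2-GFP cells measured by flow cytometry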); details: S. cerevisiae MEP2-GFP strain, 3 h, at 10 µM, stronger effect = higher value, 100% means same as DMSO wells
[3] = modulators of CIT2-GFP expression in yeast, primary screen, S. cerevisiae, GFP fusion, multiplex flow cytometry (AID 1870); details: 3 h, at 10 µM, stronger effect = higher value;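 further: barcoded CIT2-GFP strain pooled with four other GFP strains with rapamycin as positive control; median GFP fluorescence per well over plate mean of DMSO wells so 100% = DMSO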
[4] = modulators of LAP4-GFP expression in yeast, primary screen, S. cerevisiae, multiplex flow cytometry (AID 1873;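 active means GFP signal, as percent of the solvent control, above the screen mean plus 3 SD, about 149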); details: 3 h, at 10 µM, stronger effect = higher value
[5] = modulators of AGP1-GFP expression in yeast TOR pathway, primary screen, cell-based, multiplex flow cytometry, S. cerevisiae (AID 1887;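 active means GFP signal above the screen-wide mean plus 3 SD, that is over about 124.5% of the solvent control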;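 further: AGP1-GFP fusion strain of S. cerevisiae within a five-strain barcoded multiplex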); details: 3 h, at 10 µM, stronger effect = higher value
[6] = inhibitors of CD8+ T cell-vesicle binding, pilot screen, LFA-1/ICAM-1 modulator project, MLPCN validation set, flow cytometry (AID 2523;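 active means response below a set limit, under 55% cells CD8-positive and vesicle-bound, and CD8 cells' 90th-percentile brightness under 279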;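 on vesicle binding response: mean PE anti-B7-1 fluorescence of CD8+ cells relative to row control; 100% = QL9-loaded vesicles with DMSO vehicle in the same plate row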); details: 2C mouse CD8+ T cells, at 7 µM, stronger effect = lower value; double positive events: measured here: CD8+/vesicle+ event percentage
[7] = biological target: Integrin beta-1 (Homo sapiens) + Integrin alpha-4 (Homo sapiens) (UniProt P13612+P05556); assay: inhibition of HUTS-21 binding to VLA-4, pilot screen, VLA-4 allosteric modulator project, U937 cells, HUTS-21 mAb, flow cytometry, validation set (AID 2674;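 active means inhibition above 50%, about 3 SD of the validation set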;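 further: antibody binding induced by the VLA-4 ligand LDV present at three times its Kd; 0% = LDV ligand with antibody and no compound and 100% = antibody without LDV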); details: HUTS-21 LIBS mAb binding, at 6.7 µM, stronger effect = higher value, binding induced by LDV ligand
[8] = biological target: Beta-adrenergic receptor kinase 1 (Homo sapiens) (UniProt P25098); assay: GRK2 binders displacing RNA aptamer, biochemical, validation, human GRK2, bead flow cytometry (AID 488806;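 active means aptamer binding inhibition above 30%, about 3 SD of noise from non-fluorescent compounds; inactive means inhibition at or below 30%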); details: bead-bound GRK2, FAM-aptamer displacement, at 10 µM, stronger effect = higher value
[9] = biological target: Beta-2 adrenergic receptor (Homo sapiens) (UniProt P07550); assay: beta2AR agonists driving receptor internalization, pilot screen, cell-based, FAP fluorogen, flow cytometry, validation set (AID 504459;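 active means percent response above 42, roughly 3 SD of non-fluorescent test compounds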;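 further: agonist-driven loss of surface beta2AR via internalization measured by FAP dye flow cytometry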); details: Am2.2-beta2AR cells, FAP surface receptor flow cytometry; at 10 µM; stronger effect = higher value
[10] = biological target: AP-2 complex subunit beta (Homo sapiens) (UniProt P63010); assay: inhibitors of arrestin peptide binding to AP2, pilot screen, biochemical, validation set, GST-AP2 beads, flow cytometry (AID 504541;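 active means inhibition above 54%, about 3 SD of non-fluorescent compounds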;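 further: AP2 carries R879A mutation and is captured from E. coli lysate; bead-bound FITC arrestin peptide fluorescence measuring arrestin peptide binding to AP2; 0% = DMSO wells and 100% = excess unlabeled arrestin peptide control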); details: FITC arrestin peptide, at 10 µM, stronger effect = higher value, AP2 beta2 appendage fragment, R879A mutant
[11] = yeast V-ATPase proton transport modulators, S. cerevisiae, pHLuorin, HTS validation (AID 504600; in the data active means response above about 15%;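 further: plate controls were DMSO for no effect and reference compound for full effect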); details: S. cerevisiae pHLuorin cytosolic pH, at 10 µM, stronger effect = higher value
[12] = system: anti-desmoglein-3 scFv antibody binding to human DSG3; assay: inhibitors of anti-DSG3 scFv binding to DSG3, pilot screen, biochemical, validation compound set, bead-based, flow cytometry (AID 588368;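 active means binding below the plate cutoff, the plate median minus 3 SD, with a reading above zero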;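 further: signal is the median channel fluorescence of bead-bound GFP antibody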); details: Protein G beads, DSG3-Fc, scFv-GFP binding, at 10 µM, stronger effect = lower value
[13] = inhibitors of fungal efflux pumps CDR1, CDR2, MDR1, pilot screen, validation compound set, multiplex, phenotypic (AID 588506;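 active means efflux inhibition above 0.42, the validation set average plus 4 SD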;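 further: Nile Red retained in cells so higher fluorescence means more efflux inhibition; 0 = negative control wells and 1 = enniatin B 25 µM full block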); details: S. cerevisiae pump-expressing triplex, Nile Red efflux flow cytometry; at 10 µM; stronger effect = higher value; the pumps come from Candida albicans
[14] = biological target: ATP-binding cassette sub-family B member 6 (Homo sapiens) (UniProt Q9NP58); assay: ABCB6 transporter inhibitors, pilot screen, K562-ABCB6 cells, flow cytometry, validation set (AID 588550;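 active means inhibition above the screen-wide mean plus 3 SD, about 51%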;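 further: 0% = DMSO wells and 100% = benzethonium chloride 70 µM positive control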); details: K562-ABCB6 porphyrin accumulation, 1 h, at 10 µM, stronger effect = higher value
[15] = promoters of myeloid differentiation in arrested cells, primary screen, cell-based, GFP/MAC1 double positive, flow cytometry, validation set (AID 588685;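 active means differentiation response of at least 50%, scaled between solvent and reference control, from cells with both markers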;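 further: compound exposure lasts four days before antibody staining and flow analysis; 0% = DMSO wells and 100% = 5 µM fulvestrant positive control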); details: ER-HoxA9 marrow cells, stronger effect = higher value, normalized: vehicle 0, fulvestrant 100
[16] = superoxide lowering in aged yeast cells, pilot screen, validation compound set (AID 2706;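 active means superoxide response below 65% of plate, a cut near 3 SD across the whole screen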;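 further: yeast exposed to compound for one week at 30 degrees C before staining; 100% = mean of all compound wells on the same plate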); details: S. cerevisiae aging, superoxide DHE fluorescence; at 10 µM, stronger effect = lower value

Chain of AP-2 complex subunit beta (Homo sapiens) (P63010 whole entry, looked up, the tested form may be a part, one chain of several): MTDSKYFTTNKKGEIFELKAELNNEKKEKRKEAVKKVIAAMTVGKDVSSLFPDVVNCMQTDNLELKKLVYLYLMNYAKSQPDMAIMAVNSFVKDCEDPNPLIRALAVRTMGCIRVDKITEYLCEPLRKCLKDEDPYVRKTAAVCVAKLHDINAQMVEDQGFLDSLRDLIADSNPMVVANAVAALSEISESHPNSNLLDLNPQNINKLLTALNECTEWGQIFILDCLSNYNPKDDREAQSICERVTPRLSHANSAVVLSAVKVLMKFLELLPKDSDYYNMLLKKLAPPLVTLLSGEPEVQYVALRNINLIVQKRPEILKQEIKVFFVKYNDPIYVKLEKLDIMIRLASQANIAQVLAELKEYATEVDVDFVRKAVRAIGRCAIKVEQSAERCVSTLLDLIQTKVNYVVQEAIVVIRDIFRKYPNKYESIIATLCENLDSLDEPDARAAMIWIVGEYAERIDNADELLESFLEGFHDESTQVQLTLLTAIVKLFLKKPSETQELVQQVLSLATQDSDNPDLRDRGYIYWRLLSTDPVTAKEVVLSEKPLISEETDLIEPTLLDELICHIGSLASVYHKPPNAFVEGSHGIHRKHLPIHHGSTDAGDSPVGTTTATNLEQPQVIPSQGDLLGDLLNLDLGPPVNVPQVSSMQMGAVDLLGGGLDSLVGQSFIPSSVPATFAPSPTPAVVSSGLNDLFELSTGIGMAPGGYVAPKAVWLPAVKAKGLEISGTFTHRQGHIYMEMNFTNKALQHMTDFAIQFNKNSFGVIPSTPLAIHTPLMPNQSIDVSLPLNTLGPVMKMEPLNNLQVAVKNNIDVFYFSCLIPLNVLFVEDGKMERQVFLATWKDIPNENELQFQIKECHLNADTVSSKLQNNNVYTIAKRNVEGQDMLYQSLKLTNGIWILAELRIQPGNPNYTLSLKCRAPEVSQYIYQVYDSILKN
Chain of Integrin beta-1 (Homo sapiens) + Integrin alpha-4 (Homo sapiens) (P05556 whole entry, looked up): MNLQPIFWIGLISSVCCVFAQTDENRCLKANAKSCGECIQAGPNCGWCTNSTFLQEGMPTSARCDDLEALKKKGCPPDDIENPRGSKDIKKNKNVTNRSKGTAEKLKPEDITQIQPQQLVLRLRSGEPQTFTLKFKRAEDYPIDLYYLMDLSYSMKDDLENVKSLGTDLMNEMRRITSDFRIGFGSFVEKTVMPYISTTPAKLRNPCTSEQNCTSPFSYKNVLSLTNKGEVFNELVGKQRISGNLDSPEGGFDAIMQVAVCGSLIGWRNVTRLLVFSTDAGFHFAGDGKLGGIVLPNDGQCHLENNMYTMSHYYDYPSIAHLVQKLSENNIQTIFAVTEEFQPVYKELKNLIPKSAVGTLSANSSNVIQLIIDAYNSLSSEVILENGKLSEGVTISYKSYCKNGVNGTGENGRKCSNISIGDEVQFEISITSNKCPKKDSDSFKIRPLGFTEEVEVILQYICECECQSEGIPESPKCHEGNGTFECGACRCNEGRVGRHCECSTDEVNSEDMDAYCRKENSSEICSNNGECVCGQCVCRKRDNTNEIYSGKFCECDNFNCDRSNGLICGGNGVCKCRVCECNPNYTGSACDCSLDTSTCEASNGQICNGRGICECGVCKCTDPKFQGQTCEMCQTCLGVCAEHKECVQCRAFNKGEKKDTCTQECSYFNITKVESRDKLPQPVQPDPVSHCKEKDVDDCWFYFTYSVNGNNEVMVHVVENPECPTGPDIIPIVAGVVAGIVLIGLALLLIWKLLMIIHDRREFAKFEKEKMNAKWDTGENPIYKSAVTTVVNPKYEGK
Chain of Integrin beta-1 (Homo sapiens) + Integrin alpha-4 (Homo sapiens) (P13612 whole entry, looked up): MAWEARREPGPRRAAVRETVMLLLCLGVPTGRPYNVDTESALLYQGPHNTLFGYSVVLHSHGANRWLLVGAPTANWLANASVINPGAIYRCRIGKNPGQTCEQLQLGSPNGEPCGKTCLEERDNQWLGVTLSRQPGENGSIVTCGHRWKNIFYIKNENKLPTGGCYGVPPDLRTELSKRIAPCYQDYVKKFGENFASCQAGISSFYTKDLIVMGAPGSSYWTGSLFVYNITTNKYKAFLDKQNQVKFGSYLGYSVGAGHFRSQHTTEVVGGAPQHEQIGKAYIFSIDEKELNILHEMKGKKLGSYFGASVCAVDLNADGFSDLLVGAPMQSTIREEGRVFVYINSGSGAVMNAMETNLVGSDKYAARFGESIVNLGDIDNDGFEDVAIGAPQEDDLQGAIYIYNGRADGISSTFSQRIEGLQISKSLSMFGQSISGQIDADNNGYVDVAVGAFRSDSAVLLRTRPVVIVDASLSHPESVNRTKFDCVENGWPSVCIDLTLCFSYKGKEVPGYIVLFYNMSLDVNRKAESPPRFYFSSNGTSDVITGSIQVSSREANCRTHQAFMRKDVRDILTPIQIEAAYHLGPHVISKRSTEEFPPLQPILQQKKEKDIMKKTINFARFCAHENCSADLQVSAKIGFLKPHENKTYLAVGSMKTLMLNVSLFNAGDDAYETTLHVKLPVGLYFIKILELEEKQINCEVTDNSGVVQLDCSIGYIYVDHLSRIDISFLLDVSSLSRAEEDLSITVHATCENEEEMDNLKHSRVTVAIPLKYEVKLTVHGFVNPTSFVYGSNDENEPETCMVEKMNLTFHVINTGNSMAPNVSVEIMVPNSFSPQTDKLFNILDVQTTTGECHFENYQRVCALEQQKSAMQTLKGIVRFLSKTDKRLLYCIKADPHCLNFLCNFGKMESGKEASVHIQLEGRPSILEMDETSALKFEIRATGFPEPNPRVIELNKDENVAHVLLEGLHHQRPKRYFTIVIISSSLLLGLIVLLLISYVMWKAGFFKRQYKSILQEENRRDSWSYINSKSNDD
Chain of ATP-binding cassette sub-family B member 6 (Homo sapiens) (Q9NP58 whole entry, looked up): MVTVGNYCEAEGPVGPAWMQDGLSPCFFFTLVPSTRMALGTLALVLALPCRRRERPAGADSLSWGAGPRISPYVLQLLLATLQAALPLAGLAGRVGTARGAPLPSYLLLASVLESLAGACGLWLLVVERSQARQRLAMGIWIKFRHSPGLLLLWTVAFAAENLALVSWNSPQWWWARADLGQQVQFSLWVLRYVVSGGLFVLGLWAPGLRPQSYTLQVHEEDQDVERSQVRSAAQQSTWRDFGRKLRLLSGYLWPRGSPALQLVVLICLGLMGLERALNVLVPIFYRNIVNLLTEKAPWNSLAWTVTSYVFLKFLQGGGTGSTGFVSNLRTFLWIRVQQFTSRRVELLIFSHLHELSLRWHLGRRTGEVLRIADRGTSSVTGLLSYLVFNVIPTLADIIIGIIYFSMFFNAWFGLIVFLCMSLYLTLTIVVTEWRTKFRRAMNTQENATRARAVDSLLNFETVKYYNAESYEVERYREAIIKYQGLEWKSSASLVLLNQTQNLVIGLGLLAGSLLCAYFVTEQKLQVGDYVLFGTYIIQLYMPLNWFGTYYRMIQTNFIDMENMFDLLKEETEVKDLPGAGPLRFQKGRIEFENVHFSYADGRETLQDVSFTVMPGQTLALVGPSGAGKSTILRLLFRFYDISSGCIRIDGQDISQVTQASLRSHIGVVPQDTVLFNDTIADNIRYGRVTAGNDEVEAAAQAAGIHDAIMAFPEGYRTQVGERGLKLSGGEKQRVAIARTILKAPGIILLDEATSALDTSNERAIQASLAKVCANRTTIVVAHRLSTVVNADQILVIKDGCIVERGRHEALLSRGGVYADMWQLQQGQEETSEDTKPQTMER
Chain of Beta-adrenergic receptor kinase 1 (Homo sapiens) (P25098 whole entry, looked up): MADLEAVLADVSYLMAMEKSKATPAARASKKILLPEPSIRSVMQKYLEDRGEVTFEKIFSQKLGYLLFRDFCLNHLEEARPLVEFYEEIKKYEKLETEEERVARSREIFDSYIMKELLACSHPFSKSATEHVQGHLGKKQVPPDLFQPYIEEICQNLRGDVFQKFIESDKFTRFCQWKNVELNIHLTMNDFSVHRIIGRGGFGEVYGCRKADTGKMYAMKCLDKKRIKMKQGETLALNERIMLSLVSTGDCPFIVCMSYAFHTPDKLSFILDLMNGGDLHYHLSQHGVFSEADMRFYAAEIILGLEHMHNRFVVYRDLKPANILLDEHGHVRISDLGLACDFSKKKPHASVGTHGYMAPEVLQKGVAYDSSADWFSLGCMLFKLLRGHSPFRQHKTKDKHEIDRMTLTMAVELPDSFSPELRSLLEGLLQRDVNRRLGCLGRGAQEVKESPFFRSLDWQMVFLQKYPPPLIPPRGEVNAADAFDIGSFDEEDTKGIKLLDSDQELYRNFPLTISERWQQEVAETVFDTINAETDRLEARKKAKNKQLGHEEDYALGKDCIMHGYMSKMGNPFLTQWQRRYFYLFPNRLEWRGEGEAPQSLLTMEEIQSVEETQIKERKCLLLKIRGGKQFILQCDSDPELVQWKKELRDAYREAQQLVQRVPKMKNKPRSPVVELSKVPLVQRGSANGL
Chain of Beta-2 adrenergic receptor (Homo sapiens) (P07550 whole entry, looked up): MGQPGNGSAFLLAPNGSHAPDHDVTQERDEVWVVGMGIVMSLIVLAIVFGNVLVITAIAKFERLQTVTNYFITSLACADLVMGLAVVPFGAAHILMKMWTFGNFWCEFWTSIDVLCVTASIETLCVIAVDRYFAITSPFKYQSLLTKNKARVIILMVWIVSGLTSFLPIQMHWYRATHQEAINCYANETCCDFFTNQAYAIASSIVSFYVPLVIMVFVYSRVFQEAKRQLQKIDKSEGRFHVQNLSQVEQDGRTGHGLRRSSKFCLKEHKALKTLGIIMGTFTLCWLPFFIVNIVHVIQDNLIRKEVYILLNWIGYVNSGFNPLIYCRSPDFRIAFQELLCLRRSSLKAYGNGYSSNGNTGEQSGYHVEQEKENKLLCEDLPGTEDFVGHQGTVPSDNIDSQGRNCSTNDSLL

Structure (SMILES)	percent of DMSO control GFP [1]	GFP response vs DMSO [2]	percent response of DMSO control [3]	GFP response vs DMSO [4]	GFP response, % of DMSO [5]	double positive events [6] [%]	vesicle binding response [6]	inhibition [7]	aptamer binding inhibition [8]	response [9]	inhibition [10]	response [11]	binding (% of control) [12]	efflux inhibition (fraction of control) [13]	inhibition [14]	differentiation response [15]	superoxide response (% of plate) [16]
CCOC(=O)[C@H](CCc1ccccc1)N[C@@H](C)C(=O)N1CCC[C@H]1C(=O)O	102% (inactive)	98.3% (inactive)	93.1% (inactive)	98.6% (inactive)	96.4% (inactive)	64.3	171% (inactive)	-5.64% (inactive)	13% (inactive)	-2.62% (inactive)	61% (active)	-5.12% (inactive)	95.3% (inactive)	0.46 (active)	3% (inactive)	25.7% (inactive)	–
CC(=O)O[C@]1(C(C)=O)CC[C@H]2[C@@H]3C=C(Cl)C4=CC(=O)CC[C@]4(C)[C@H]3CC[C@@]21C	99.3% (inactive)	89.7% (inactive)	102% (inactive)	84.3% (inactive)	97.2% (inactive)	48.7	201% (inactive)	-20.8% (inactive)	-1% (inactive)	–	-12.8% (inactive)	-0.6% (inactive)	105% (inactive)	-0.12 (inactive)	9% (inactive)	-9.89% (inactive)	108% (inactive)
CCOc1ccccc1OCCOc1ccc(F)cc1	101% (inactive)	98.3% (inactive)	100% (inactive)	88.1% (inactive)	91.1% (inactive)	63.4	193% (inactive)	-30.5% (inactive)	0% (inactive)	7.79% (inactive)	0.71% (inactive)	-0.31% (inactive)	104% (inactive)	0.24 (inactive)	1% (inactive)	12% (inactive)	–
CCOc1ccc(CCn2c(-c3ccco3)nc3ccccc3c2=O)cc1OCC	100% (inactive)	106% (inactive)	94.2% (inactive)	92.7% (inactive)	92.6% (inactive)	62.6	258% (inactive)	-18.1% (inactive)	1% (inactive)	2.8% (inactive)	3.57% (inactive)	-0.47% (inactive)	91.2% (inactive)	0.27 (inactive)	20% (inactive)	0.24% (inactive)	–
Cc1cc(-c2nn(-c3ccccc3F)cc2CN2CCC(O)CC2)c(C)s1	102% (inactive)	98.9% (inactive)	104% (inactive)	93.3% (inactive)	95.5% (inactive)	47.2	132% (inactive)	-7.7% (inactive)	4% (inactive)	–	-9.39% (inactive)	0.7% (inactive)	98.3% (inactive)	-0.35 (inactive)	10% (inactive)	-30.9% (inactive)	93.1% (inactive)
C#CCN1C(=O)C(O)(CC(=O)c2ccc(OC)c(OC)c2)c2ccccc21 (stereo not drawn)	102% (inactive)	103% (inactive)	93.1% (inactive)	98% (inactive)	97.6% (inactive)	64.1	315% (inactive)	11% (inactive)	1% (inactive)	-2.19% (inactive)	-2.48% (inactive)	-1.43% (inactive)	104% (inactive)	0.11 (inactive)	-4% (inactive)	12.9% (inactive)	–
CN1CCC(=C2c3ccccc3C=Cc3ccccc32)CC1	98.8% (inactive)	99.9% (inactive)	105% (inactive)	104% (inactive)	99.7% (inactive)	62.8	194% (inactive)	13.8% (inactive)	-3% (inactive)	–	24.3% (inactive)	-5.41% (inactive)	97.2% (inactive)	-0.09 (inactive)	8% (inactive)	-29.3% (inactive)	88.8% (inactive)
CCCN(CCC)S(=O)(=O)c1ccc(C(=O)O)cc1	101% (inactive)	107% (inactive)	96.9% (inactive)	124% (inactive)	104% (inactive)	56.2	170% (inactive)	1.62% (inactive)	1% (inactive)	–	-3.49% (inactive)	0.87% (inactive)	99.3% (inactive)	-0.05 (inactive)	4% (inactive)	-24.4% (inactive)	104% (inactive)
C=C(C)COc1ccc(-c2n[nH]c(C)c2-c2ccc(OC)cc2)c(O)c1	105% (inactive)	111% (inactive)	95.9% (inactive)	112% (inactive)	87.7% (inactive)	58.9	175% (inactive)	-9.57% (inactive)	-3% (inactive)	–	–	-1.12% (inactive)	107% (inactive)	0.75 (active)	10% (inactive)	-9.89% (inactive)	101% (inactive)
COc1ccc(CCN(C)CCCC(C#N)(c2ccc(OC)c(OC)c2)C(C)C)cc1OC (stereo not drawn)	105% (inactive)	104% (inactive)	98.8% (inactive)	95.4% (inactive)	99.7% (inactive)	63.8	183% (inactive)	2.56% (inactive)	-1% (inactive)	–	53.9% (inactive)	1.25% (inactive)	102% (inactive)	–	2% (inactive)	24% (inactive)	101% (inactive)
